Test systems include HCT-15 colon; HT29 colon; SNB-75 CNS; SNB-19 CNS; U251 CNS; PC-3 prostate; SK-MEL-5 melanoma; UACC-62 melanoma; LOX IMVI melanoma; SK-MEL-28 melanoma; SK-MEL-2 melanoma; EKVX NSCLC; SN12C renal; UO-31 renal; TK-10 renal; ACHN renal; CAKI-1 renal; A498 renal; CCRF-CEM leukemia; MOLT-4 leukemia.
Holding throughout (assay): NCI-60 one-dose screen, 48 h (100 = growth as untreated, 0 = no growth, -100 = all killed)
Holding throughout (conditions): 10 µM unless noted

“And” between values parts separate entries of the source, which are not always exact repeats. Equal values may be shown once. The panel holds about 83,000 compounds, 20% with a hit somewhere; the sample as a whole holds those more often.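 Values shown are percent growth following 48 h exposure of cells in 96-well plates to a single concentration of compound; below 10 was considered active.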 The source made the active and inactive calls.

Take `CC/C(=C(/c1ccc(O)cc1)c1ccc(OCCN2CCCCCC2)cc1)c1ccc(Cl)cc1`: the growth in the test with HCT-15 colon is 31.5% (inactive); in the test on HT29 colon it was 14.2% (inactive); with SNB-75 CNS, 88.7% (inactive); in the test with SNB-19 CNS it was 80.2% (inactive); with U251 CNS, 50.7% (inactive); in the test on PC-3 prostate, 27.8% (inactive). Moreover, the growth was 67% (inactive) in the test on SK-MEL-5 melanoma; 83.2% (inactive) with UACC-62 melanoma; 67.7% (inactive) in the test on LOX IMVI melanoma; 58.5% (inactive) with SK-MEL-28 melanoma; 96.5% (inactive) in the test on SK-MEL-2 melanoma; 91.9% (inactive) in the test with EKVX NSCLC. In addition, the growth in the test on SN12C renal is 74.5% (inactive); in the test with UO-31 renal, 65.7% (inactive); with TK-10 renal, 91.6% (inactive); in the test with ACHN renal, 99.9% (inactive); in the test on CAKI-1 renal it was 95.8% (inactive); in the test with A498 renal, 97.7% (inactive). Besides, the results for the growth with CCRF-CEM leukemia and in the test on MOLT-4 leukemia were 20.7% (inactive) and 17% (inactive), respectively.

As to `CC1(C)C(N)=Nc2cc(OCCCCN3Cc4ccccc4C3)c(OCC3CC3)cc21`, the growth with HCT-15 colon was 36.2% (inactive); in the test on HT29 colon, 27.6% (inactive); in the test on SNB-75 CNS, 78.9% (inactive); in the test with SNB-19 CNS it was 81.9% (inactive); in the test on U251 CNS it was 56.3% (inactive); in the test with PC-3 prostate it was 98.5% (inactive). Further, the growth in the test with SK-MEL-5 melanoma was 57.7% (inactive); with UACC-62 melanoma it was 82.7% (inactive); in the test with LOX IMVI melanoma it was 26.4% (inactive); in the test with SK-MEL-28 melanoma it was 54.4% (inactive); in the test with SK-MEL-2 melanoma, 110% (inactive); in the test on EKVX NSCLC, 78.6% (inactive). In addition, the growth in the test on SN12C renal is 81.9% (inactive); with UO-31 renal, 60.5% (inactive); in the test with TK-10 renal, 86.9% (inactive); in the test on ACHN renal it was 87.8% (inactive); in the test on CAKI-1 renal, 56.3% (inactive); in the test with A498 renal, 109% (inactive). Besides, the values for the growth in the test with CCRF-CEM leukemia and in the test with MOLT-4 leukemia were 99.4% (inactive) and 101% (inactive), respectively.

`CCN(CC)CC#CCOC(=O)[C@]1(C)CCC[C@]2(C)c3ccc(C(C)C)cc3CC[C@@H]12`: the growth in the test with HCT-15 colon was 52.4% (inactive); in the test on HT29 colon it was 46.5% (inactive); with SNB-75 CNS, 97.5% (inactive); in the test on SNB-19 CNS, 92% (inactive); in the test with U251 CNS, 79.7% (inactive); in the test with PC-3 prostate, 64.3% (inactive). Moreover, the growth in the test on SK-MEL-5 melanoma is 77.1% (inactive); with UACC-62 melanoma, 71.8% (inactive); with LOX IMVI melanoma, 92.6% (inactive); in the test on SK-MEL-28 melanoma it was 84.8% (inactive); with SK-MEL-2 melanoma, 98.6% (inactive); with EKVX NSCLC, 86.6% (inactive). For the same molecule, the growth in the test on SN12C renal is 83.8% (inactive); in the test with UO-31 renal, 65% (inactive); in the test with TK-10 renal, 102% (inactive); with ACHN renal it was 92.1% (inactive); in the test with CAKI-1 renal, 94.5% (inactive); in the test with A498 renal, 82.9% (inactive). The growth in the test with CCRF-CEM leukemia was 4.53% (active); with MOLT-4 leukemia it was 82.9% (inactive).

As to `CCOC(=O)C1=C(C)N=C2SC=C(c3ccc(F)cc3)N2[C@H]1c1cn(-c2ccccc2)nc1-c1ccc(Cl)cc1`, the growth was 92.9% (inactive) in the test on HCT-15 colon; 101% (inactive) in the test with HT29 colon; 78.2% (inactive) in the test on SNB-75 CNS; 92.1% (inactive) in the test with SNB-19 CNS; 88% (inactive) in the test on U251 CNS; 80.7% (inactive) in the test on PC-3 prostate. The growth in the test on SK-MEL-5 melanoma was 96.4% (inactive); with UACC-62 melanoma, 81.6% (inactive); in the test on LOX IMVI melanoma, 95.7% (inactive); with SK-MEL-28 melanoma it was 106% (inactive); in the test on SK-MEL-2 melanoma, 97.4% (inactive); in the test on EKVX NSCLC, 88.4% (inactive). Besides, the growth is 98.6% (inactive) in the test with SN12C renal; 85.1% (inactive) in the test with UO-31 renal; 93.6% (inactive) in the test on TK-10 renal; 101% (inactive) with ACHN renal; 84.1% (inactive) in the test with CAKI-1 renal; 89.7% (inactive) in the test on A498 renal. The growth in the test with CCRF-CEM leukemia is 95.5% (inactive); in the test with MOLT-4 leukemia, 78.3% (inactive).

In the case of `O=C1C=CC(=O)N1c1ccc2ccccc2c1`, the growth with HCT-15 colon is 56.3% (inactive) and 91.1% (inactive); in the test with HT29 colon, -42.9% (active) and 32.6% (inactive); in the test with SNB-75 CNS, 88.9% (inactive) and 105% (inactive); with SNB-19 CNS, 103% (inactive) and 107% (inactive); with U251 CNS it was 95.9% (inactive) and 96.5% (inactive); with PC-3 prostate, 91% (inactive) and 90% (inactive). The growth in the test with SK-MEL-5 melanoma is 106% (inactive) and 102% (inactive); with UACC-62 melanoma, 98.8% (inactive) and 93.6% (inactive); in the test on LOX IMVI melanoma it was 91.6% (inactive) and 77.6% (inactive); in the test on SK-MEL-28 melanoma, 110% (inactive) and 116% (inactive); with SK-MEL-2 melanoma, 98.2% (inactive) and 101% (inactive); in the test with EKVX NSCLC it was 112% (inactive) and 95% (inactive). Moreover, the growth in the test on SN12C renal is 99.3% (inactive) and 91.1% (inactive); with UO-31 renal it was 68.3% (inactive) and 72.8% (inactive); in the test with TK-10 renal, 96.2% (inactive) and 36.7% (inactive); in the test on ACHN renal, 38% (inactive) and 50.3% (inactive); with CAKI-1 renal, 53.7% (inactive) and 83% (inactive); in the test on A498 renal, 101% (inactive). Further, the growth in the test on CCRF-CEM leukemia was 41.3% (inactive) and 33.4% (inactive); with MOLT-4 leukemia, 49.7% (inactive) and 37.1% (inactive).

As for `COc1cc(Nc2nc3ccccc3cc2C(=O)Nc2ccc(F)c(F)c2)cc(OC)c1OC`, the growth in the test with HCT-15 colon was 13.5% (inactive); with HT29 colon it was 28.5% (inactive); in the test on SNB-75 CNS it was 45.4% (inactive); in the test with SNB-19 CNS, 25.3% (inactive); in the test with U251 CNS, 19.1% (inactive); in the test on PC-3 prostate it was 10.7% (inactive). For the same molecule, the growth in the test with SK-MEL-5 melanoma is 13.8% (inactive); in the test with UACC-62 melanoma, 12.9% (inactive); in the test with LOX IMVI melanoma it was 17.6% (inactive); in the test on SK-MEL-28 melanoma, 35.7% (inactive); in the test with SK-MEL-2 melanoma, 48.2% (inactive); in the test on EKVX NSCLC, 30% (inactive). Moreover, the growth in the test on SN12C renal was 12.5% (inactive); in the test on UO-31 renal it was 21.8% (inactive); in the test with TK-10 renal, 47.8% (inactive); with ACHN renal it was 5.68% (active); with CAKI-1 renal, 46.5% (inactive); in the test on A498 renal, -3.64% (active). In addition, the growth in the test on CCRF-CEM leukemia was 24.7% (inactive); in the test on MOLT-4 leukemia, 14.2% (inactive).

As to `OCCN1CCN(c2cc(-c3cccc(OC(F)(F)F)c3)nc3ccc(N4CCCC4)cc23)CC1`, the growth was 10.9% (inactive) in the test on HCT-15 colon; 5.34% (active) in the test on HT29 colon; 53.5% (inactive) in the test with SNB-75 CNS; 74.1% (inactive) in the test with SNB-19 CNS; 29.3% (inactive) in the test on U251 CNS; 25.9% (inactive) with PC-3 prostate. The growth in the test on SK-MEL-5 melanoma was 46.7% (inactive); in the test on UACC-62 melanoma it was 59.6% (inactive); in the test on LOX IMVI melanoma it was 9.02% (active); with SK-MEL-28 melanoma, 71.1% (inactive); in the test with SK-MEL-2 melanoma, 93.3% (inactive); with EKVX NSCLC it was 75.9% (inactive). For the same molecule, the growth is 59.5% (inactive) in the test with SN12C renal; 37.1% (inactive) in the test on UO-31 renal; 69.3% (inactive) with TK-10 renal; 44.7% (inactive) in the test on ACHN renal; 40.5% (inactive) with CAKI-1 renal; 68.3% (inactive) with A498 renal. The growth in the test with CCRF-CEM leukemia is 40% (inactive); in the test with MOLT-4 leukemia, 11.2% (inactive).

The values above are taken from PubChem BioAssay (NCI).
